Drawing on PubChem BioAssay (NCI), this text covers growth for 13 compounds.

Among the test systems are DU-145 prostate; K-562 leukemia; MALME-3M melanoma; MDA-MB-231 breast; RXF 393 renal; SF-268 CNS; SF-295 CNS; SF-539 CNS; UACC-257 melanoma; M14 melanoma.
Experiment in all cases: NCI-60 one-dose screen, 48 h (100 = growth as untreated, 0 = no growth, -100 = all killed)
Conditions in all cases: 10 µM unless noted

The structures appear in SMILES notation. The panel holds about 83,000 compounds, 20% with a hit somewhere; the sample as a whole holds those more often.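 Activity criterion: percent growth below 10, measured after cells in 96-well plates were exposed to a single compound concentration for 48 hours.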 A number with no mark means an inactive call. Calls of active or inactive are those of the source.

For `Cc1c(C(=O)NCCC(=O)NO)sc2ncnc(Nc3ccc(NC(=O)Nc4cccc(C(F)(F)F)c4)cc3)c12`, the growth was 105% in the assay with DU-145 prostate; 104% in the assay with K-562 leukemia; 112% with MALME-3M melanoma; 105% in the assay on MDA-MB-231 breast; 104% in the assay on RXF 393 renal; 93.4% with SF-268 CNS. The growth with SF-295 CNS was 91.8%; in the assay with SF-539 CNS, 79%; with UACC-257 melanoma, 108%; in the assay on M14 melanoma, 107%.
On to `COc1ccc(NC(=O)c2cc(NCc3cc(O)ccc3O)ccc2O)cc1`, for which the growth is 97.4% with DU-145 prostate; 73.1% with K-562 leukemia; 108% in the assay with MALME-3M melanoma; 79.1% in the assay with MDA-MB-231 breast; 91.2% in the assay with RXF 393 renal; 80.8% in the assay with SF-268 CNS. Also, the growth in the assay on SF-295 CNS was 115%; in the assay with SF-539 CNS, 86.8%; with UACC-257 melanoma, 76.3%; in the assay on M14 melanoma it was 95.1%.
As for `CCOc1ccc(/C=N/Nc2cc(C)nc3ccc(Br)cc23)cc1`, the growth was 94.2% in the assay on DU-145 prostate; 20.2% in the assay with K-562 leukemia; 102% in the assay on MALME-3M melanoma; 68.5% in the assay with MDA-MB-231 breast; 85.8% in the assay with RXF 393 renal; 99.7% in the assay on SF-268 CNS. Also, the growth is 82.7% with SF-295 CNS, 102% in the assay with SF-539 CNS, 96% with UACC-257 melanoma and 94% with M14 melanoma.
On to `COc1ccc(C(=O)C2C(C#N)C(C#N)C3c4ccccc4C=CN23)cc1` (stereo not given), for which the growth in the assay on DU-145 prostate is 103%; in the assay with K-562 leukemia, 73.1%; in the assay on MALME-3M melanoma, 92.1%; with MDA-MB-231 breast, 79.2%; with RXF 393 renal, 77.9%; in the assay on SF-268 CNS it was 91%. Besides, the growth in the assay with SF-295 CNS was 95.8%; in the assay on SF-539 CNS, 95.4%; in the assay on UACC-257 melanoma, 85.7%; in the assay on M14 melanoma, 96.2%.
On to `COc1ccc(C(=O)NNc2nc(Cl)nc(N3CCN(C(c4ccccc4)c4ccccc4)CC3)n2)cc1`, for which the growth is 67.7% in the assay on DU-145 prostate; -16.5% (active) in the assay with K-562 leukemia; 46.3% with MALME-3M melanoma; -1.74% (active) in the assay on MDA-MB-231 breast; 9.64% (active) in the assay on RXF 393 renal; 86.6% in the assay on SF-268 CNS. In addition, the growth in the assay with SF-295 CNS is 96.8%; with SF-539 CNS, 33.4%; in the assay on UACC-257 melanoma, 65.2%; with M14 melanoma, 31.3%.
`CC(C)N1C(=O)S/C(=C2/SC(=O)N(C(C)C)C2=O)C1=O`: the growth was 91.8% in the assay with DU-145 prostate; 94.4% in the assay on K-562 leukemia; 90.4% in the assay with MALME-3M melanoma; 76.2% with MDA-MB-231 breast; 99.2% in the assay with RXF 393 renal; 94.8% in the assay with SF-268 CNS. The growth is 101% in the assay with SF-295 CNS, 86.4% with SF-539 CNS, 99% in the assay on UACC-257 melanoma and 93% in the assay with M14 melanoma.
As to `COc1ccc(C(=O)c2cc(C)c(OC)c(C)c2)c(OC)c1OC(=O)C(Cl)Cl`, the growth with DU-145 prostate is 4.39% (active); in the assay with K-562 leukemia it was 8.43% (active); with MALME-3M melanoma, 58.9%; with MDA-MB-231 breast it was 18.8%; in the assay with RXF 393 renal it was 38.7%; in the assay with SF-268 CNS it was 25%. Moreover, the growth in the assay on SF-295 CNS is 14.5%; in the assay with SF-539 CNS, -16% (active); with UACC-257 melanoma it was 48.1%; with M14 melanoma it was -9.89% (active).
For the compound `C=C1C(=O)O[C@H]2[C@H]1CC/C(COC(=O)NCc1c[nH]c3ccc(Cl)cc13)=C\CC[C@@]1(C)O[C@@H]21`, the growth is -72.2% (active) in the assay with DU-145 prostate; 0.207% (active) in the assay with K-562 leukemia; -57.1% (active) in the assay on MALME-3M melanoma; -70.4% (active) in the assay with MDA-MB-231 breast; -92.5% (active) in the assay with RXF 393 renal; -3.81% (active) with SF-268 CNS. The growth in the assay with SF-295 CNS is 63.8%; in the assay with SF-539 CNS it was -54.9% (active); with UACC-257 melanoma it was 19.4%; in the assay with M14 melanoma, -53.2% (active).
For `CCN1CCN(CCNc2nccc(-c3c(-c4cccc(OC)c4)nc4occn34)n2)S1(=O)=O`, the growth was 104% in the assay on DU-145 prostate; 7.02% (active) in the assay with K-562 leukemia; 6.12% (active) in the assay on MALME-3M melanoma; 87.7% with MDA-MB-231 breast; 94.4% in the assay on RXF 393 renal; 102% in the assay on SF-268 CNS. Further, the growth is 101% with SF-295 CNS, 104% with SF-539 CNS, 52.7% in the assay on UACC-257 melanoma and 40% with M14 melanoma.
Turning to `COc1ccc(CC(C)=C(c2ccc(OCCN3CCCCCC3)cc2)c2ccc(OCCN3CCCCCC3)cc2)cc1`, the growth in the assay on DU-145 prostate was -96.2% (active); in the assay with K-562 leukemia, -55.4% (active); in the assay with MALME-3M melanoma, -91.9% (active); in the assay on MDA-MB-231 breast, -98.2% (active); with RXF 393 renal, -82.1% (active); in the assay on SF-268 CNS, -81.2% (active). Also, the growth was -93.3% (active) with SF-295 CNS, -95.8% (active) in the assay with SF-539 CNS, -76.3% (active) with UACC-257 melanoma and -67.3% (active) with M14 melanoma.
In the case of `CCCCCCCCOc1ccc(/C=N/Nc2cc(C)nc3ccc(Br)cc23)cc1`, the growth with DU-145 prostate is 33.5%; with K-562 leukemia, 10.7%; in the assay with MALME-3M melanoma it was 40.8%; in the assay with MDA-MB-231 breast it was 33.2%; in the assay on RXF 393 renal, 88.3%; in the assay with SF-268 CNS, 86.3%. In addition, the growth in the assay with SF-295 CNS was 78.8%; with SF-539 CNS, 32.6%; in the assay with UACC-257 melanoma it was 84%; with M14 melanoma it was 53.6%.
Regarding `CCN(CC)CCn1c(=O)c2cc(OC)c(OC)cc2c2ccc3cc4c(cc3c21)OCO4`, the growth was 24.1% in the assay on DU-145 prostate; 33.4% in the assay with K-562 leukemia; 17.2% in the assay with MALME-3M melanoma; 54.8% in the assay with MDA-MB-231 breast; 8.86% (active) with RXF 393 renal; 35.6% in the assay on SF-268 CNS. Further, the growth was 24.5% in the assay with SF-295 CNS, -7.07% (active) in the assay on SF-539 CNS, 41.3% in the assay with UACC-257 melanoma and 10.6% in the assay with M14 melanoma.
In the case of `CCCCC[n+]1ccc(SCC(=O)N(C)c2ccc(Oc3ccccc3)cc2)c2ccccc21`, the growth in the assay on DU-145 prostate is 112%; in the assay on K-562 leukemia, 25.4%; with MALME-3M melanoma it was 84.8%; with MDA-MB-231 breast, 110%; in the assay on RXF 393 renal, 115%; with SF-268 CNS it was 116%. The growth was 91.4% in the assay with SF-295 CNS, 107% in the assay on SF-539 CNS, 96.2% with UACC-257 melanoma and 102% in the assay with M14 melanoma.
